# Reference: PubChem BioAssay
# Where “and” joins values, the source holds several entries; their conditions need not be identical. Identical values can stand only once. Inconclusive results are not listed. Calls of active or inactive are those of the source.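 The calls were made as follows, unless noted: active = inhibition above the screen-wide mean plus 3 SD, about 51%; inactive = the rest.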
# Legend:
# [1] = yeast TOR pathway RPL19A-GFP modulators, primary screen, cell-based, S. cerevisiae, multiplex flow cytometry (AID 1862; in the data active = percent of DMSO control GFP below about 86%;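 also: lower values mimic rapamycin by blocking the RPL19A rise seen in DMSO cells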); conditions: S. cerevisiae RPL19A-GFP strain, flow cytometry fluorescence, 3 h; at 10 µM; stronger effect = lower value
# [2] = modulators of MEP2-GFP levels in yeast, primary screen, S. cerevisiae, multiplex flow cytometry (AID 1867;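 active = GFP response, as percent of the DMSO control, above the screen-wide mean plus 3 SD, about 139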;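 also: median GFP channel fluorescence of barcode-gated MEP2-GFP cells measured by flow cytometry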); conditions: S. cerevisiae MEP2-GFP strain, 3 h, at 10 µM, stronger effect = higher value, 100% means same as DMSO wells
# [3] = modulators of CIT2-GFP expression in yeast, primary screen, S. cerevisiae, GFP fusion, multiplex flow cytometry (AID 1870;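 active = percent response above a set limit, the screen-wide mean plus 3 SD, cut at about 130% in these data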;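 also: barcoded CIT2-GFP strain pooled with four other GFP strains with rapamycin as positive control; median GFP fluorescence per well over plate mean of DMSO wells so 100% = DMSO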); conditions: 3 h, at 10 µM, stronger effect = higher value
# [4] = modulators of LAP4-GFP expression in yeast, primary screen, S. cerevisiae, multiplex flow cytometry (AID 1873;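 active = GFP signal, as percent of the solvent control, above the screen mean plus 3 SD, about 149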); conditions: 3 h, at 10 µM, stronger effect = higher value
# [5] = modulators of AGP1-GFP expression in yeast TOR pathway, primary screen, cell-based, multiplex flow cytometry, S. cerevisiae (AID 1887;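 active = GFP signal above the screen-wide mean plus 3 SD, that is over about 124.5% of the solvent control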;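 also: AGP1-GFP fusion strain of S. cerevisiae within a five-strain barcoded multiplex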); conditions: 3 h, at 10 µM, stronger effect = higher value
# [6] = inhibitors of CD8+ T cell-vesicle binding, pilot screen, LFA-1/ICAM-1 modulator project, MLPCN validation set, flow cytometry (AID 2523;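 active = response below a set limit, under 55% cells CD8-positive and vesicle-bound, and CD8 cells' 90th-percentile brightness under 279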;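 as to vesicle binding response: mean PE anti-B7-1 fluorescence of CD8+ cells relative to row control; 100% = QL9-loaded vesicles with DMSO vehicle in the same plate row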); conditions: 2C mouse CD8+ T cells, at 7 µM, stronger effect = lower value; double positive events: measured here: CD8+/vesicle+ event percentage
# [7] = target: Integrin beta-1 (Homo sapiens) + Integrin alpha-4 (Homo sapiens) (UniProt P13612+P05556); assay: inhibition of HUTS-21 binding to VLA-4, pilot screen, VLA-4 allosteric modulator project, U937 cells, HUTS-21 mAb, flow cytometry, validation set (AID 2674;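 active = inhibition above 50%, about 3 SD of the validation set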;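 also: antibody binding induced by the VLA-4 ligand LDV present at three times its Kd; 0% = LDV ligand with antibody and no compound and 100% = antibody without LDV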); conditions: HUTS-21 LIBS mAb binding, at 6.7 µM, stronger effect = higher value, binding induced by LDV ligand
# Sequence of Integrin beta-1 (Homo sapiens) + Integrin alpha-4 (Homo sapiens) (P05556 whole entry, looked up): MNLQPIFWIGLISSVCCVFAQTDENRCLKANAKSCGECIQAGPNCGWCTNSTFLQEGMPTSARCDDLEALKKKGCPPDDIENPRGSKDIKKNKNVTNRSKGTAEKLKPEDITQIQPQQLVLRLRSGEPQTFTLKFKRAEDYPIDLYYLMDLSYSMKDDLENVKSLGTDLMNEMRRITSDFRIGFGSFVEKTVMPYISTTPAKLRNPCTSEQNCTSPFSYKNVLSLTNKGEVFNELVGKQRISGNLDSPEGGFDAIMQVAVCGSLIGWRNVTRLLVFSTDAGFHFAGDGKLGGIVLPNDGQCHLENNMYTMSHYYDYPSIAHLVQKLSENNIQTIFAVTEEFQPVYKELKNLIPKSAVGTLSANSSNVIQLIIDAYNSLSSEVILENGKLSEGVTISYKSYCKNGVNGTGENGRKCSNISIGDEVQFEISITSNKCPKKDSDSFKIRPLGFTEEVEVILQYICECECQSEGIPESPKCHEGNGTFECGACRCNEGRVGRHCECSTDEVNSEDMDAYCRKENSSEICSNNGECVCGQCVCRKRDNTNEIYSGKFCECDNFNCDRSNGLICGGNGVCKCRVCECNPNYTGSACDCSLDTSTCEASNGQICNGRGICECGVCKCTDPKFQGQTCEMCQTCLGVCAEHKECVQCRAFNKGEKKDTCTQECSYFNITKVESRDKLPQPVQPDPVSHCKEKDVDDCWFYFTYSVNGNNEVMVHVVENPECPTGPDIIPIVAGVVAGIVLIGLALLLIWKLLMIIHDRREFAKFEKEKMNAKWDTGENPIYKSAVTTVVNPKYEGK
# Sequence of Integrin beta-1 (Homo sapiens) + Integrin alpha-4 (Homo sapiens) (P13612 whole entry, looked up): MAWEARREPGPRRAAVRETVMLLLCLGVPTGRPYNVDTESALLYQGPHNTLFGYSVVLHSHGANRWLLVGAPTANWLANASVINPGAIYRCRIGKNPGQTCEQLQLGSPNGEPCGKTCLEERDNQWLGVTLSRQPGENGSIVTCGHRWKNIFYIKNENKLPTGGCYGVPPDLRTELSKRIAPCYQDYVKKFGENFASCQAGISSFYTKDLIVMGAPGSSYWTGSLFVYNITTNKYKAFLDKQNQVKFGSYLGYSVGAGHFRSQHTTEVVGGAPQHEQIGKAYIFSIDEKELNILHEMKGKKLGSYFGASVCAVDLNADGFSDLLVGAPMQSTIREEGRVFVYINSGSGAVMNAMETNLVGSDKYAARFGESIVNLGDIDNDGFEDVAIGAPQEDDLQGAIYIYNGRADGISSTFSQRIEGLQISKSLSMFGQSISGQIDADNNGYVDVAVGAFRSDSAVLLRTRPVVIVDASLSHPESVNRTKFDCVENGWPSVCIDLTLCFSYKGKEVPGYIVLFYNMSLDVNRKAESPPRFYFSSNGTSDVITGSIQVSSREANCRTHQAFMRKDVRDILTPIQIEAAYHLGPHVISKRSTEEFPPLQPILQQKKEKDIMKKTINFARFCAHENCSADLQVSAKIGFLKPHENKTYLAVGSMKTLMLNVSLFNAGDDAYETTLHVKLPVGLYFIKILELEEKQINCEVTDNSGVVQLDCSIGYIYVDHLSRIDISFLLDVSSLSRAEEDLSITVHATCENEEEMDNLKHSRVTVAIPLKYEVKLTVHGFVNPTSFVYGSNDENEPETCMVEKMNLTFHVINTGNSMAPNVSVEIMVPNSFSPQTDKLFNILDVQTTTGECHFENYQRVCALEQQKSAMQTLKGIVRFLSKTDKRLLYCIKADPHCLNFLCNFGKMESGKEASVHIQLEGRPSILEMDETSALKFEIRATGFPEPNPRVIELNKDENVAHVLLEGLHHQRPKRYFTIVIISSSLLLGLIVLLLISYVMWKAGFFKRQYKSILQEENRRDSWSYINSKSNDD
# [8] = superoxide lowering in aged yeast cells, pilot screen, validation compound set (AID 2706;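 active = superoxide response below 65% of plate, a cut near 3 SD across the whole screen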;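 also: yeast exposed to compound for one week at 30 degrees C before staining; 100% = mean of all compound wells on the same plate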); conditions: S. cerevisiae aging, superoxide DHE fluorescence; at 10 µM; stronger effect = lower value
# [9] = target: Beta-adrenergic receptor kinase 1 (Homo sapiens) (UniProt P25098); assay: GRK2 binders displacing RNA aptamer, biochemical, validation, human GRK2, bead flow cytometry (AID 488806;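 active = aptamer binding inhibition above 30%, about 3 SD of noise from non-fluorescent compounds; inactive = inhibition at or below 30%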); conditions: bead-bound GRK2, FAM-aptamer displacement, at 10 µM, stronger effect = higher value
# Sequence of Beta-adrenergic receptor kinase 1 (Homo sapiens) (P25098 whole entry, looked up): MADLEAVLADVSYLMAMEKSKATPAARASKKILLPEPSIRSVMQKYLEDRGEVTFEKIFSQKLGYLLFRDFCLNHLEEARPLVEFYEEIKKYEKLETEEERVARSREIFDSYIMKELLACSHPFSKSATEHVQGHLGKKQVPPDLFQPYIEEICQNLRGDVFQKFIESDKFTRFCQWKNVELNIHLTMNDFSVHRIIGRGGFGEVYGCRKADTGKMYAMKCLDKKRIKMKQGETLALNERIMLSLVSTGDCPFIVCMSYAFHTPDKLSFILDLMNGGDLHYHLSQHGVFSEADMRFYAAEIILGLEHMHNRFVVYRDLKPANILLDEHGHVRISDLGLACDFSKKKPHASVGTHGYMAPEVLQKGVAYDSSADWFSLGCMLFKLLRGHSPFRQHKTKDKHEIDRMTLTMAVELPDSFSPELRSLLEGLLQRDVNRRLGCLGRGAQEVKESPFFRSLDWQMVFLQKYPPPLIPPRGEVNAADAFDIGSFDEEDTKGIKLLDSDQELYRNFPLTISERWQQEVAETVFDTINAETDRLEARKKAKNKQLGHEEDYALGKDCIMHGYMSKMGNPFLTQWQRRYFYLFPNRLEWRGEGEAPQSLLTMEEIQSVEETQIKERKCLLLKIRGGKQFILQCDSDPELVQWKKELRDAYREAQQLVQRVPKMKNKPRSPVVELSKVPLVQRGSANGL
# [10] = target: Beta-2 adrenergic receptor (Homo sapiens) (UniProt P07550); assay: beta2AR agonists driving receptor internalization, pilot screen, cell-based, FAP fluorogen, flow cytometry, validation set (AID 504459;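 active = percent response above 42, roughly 3 SD of non-fluorescent test compounds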;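 also: agonist-driven loss of surface beta2AR via internalization measured by FAP dye flow cytometry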); conditions: Am2.2-beta2AR cells, FAP surface receptor flow cytometry; at 10 µM; stronger effect = higher value
# Sequence of Beta-2 adrenergic receptor (Homo sapiens) (P07550 whole entry, looked up): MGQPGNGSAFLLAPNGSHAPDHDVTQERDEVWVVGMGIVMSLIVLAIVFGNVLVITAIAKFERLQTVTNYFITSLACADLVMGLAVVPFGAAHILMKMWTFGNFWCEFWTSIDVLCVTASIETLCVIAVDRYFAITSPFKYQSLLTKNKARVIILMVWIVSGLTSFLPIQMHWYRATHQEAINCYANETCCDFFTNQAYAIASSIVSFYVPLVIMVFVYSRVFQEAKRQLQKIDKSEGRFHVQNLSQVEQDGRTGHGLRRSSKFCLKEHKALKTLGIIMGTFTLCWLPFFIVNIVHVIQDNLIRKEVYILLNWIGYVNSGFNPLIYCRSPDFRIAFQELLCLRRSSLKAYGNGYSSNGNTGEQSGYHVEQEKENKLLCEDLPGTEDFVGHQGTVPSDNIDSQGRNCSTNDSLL
# [11] = target: AP-2 complex subunit beta (Homo sapiens) (UniProt P63010); assay: inhibitors of arrestin peptide binding to AP2, pilot screen, biochemical, validation set, GST-AP2 beads, flow cytometry (AID 504541;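 active = inhibition above 54%, about 3 SD of non-fluorescent compounds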;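 also: AP2 carries R879A mutation and is captured from E. coli lysate; bead-bound FITC arrestin peptide fluorescence measuring arrestin peptide binding to AP2; 0% = DMSO wells and 100% = excess unlabeled arrestin peptide control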); conditions: FITC arrestin peptide, at 10 µM, stronger effect = higher value, AP2 beta2 appendage fragment, R879A mutant
# Sequence of AP-2 complex subunit beta (Homo sapiens) (P63010 whole entry, looked up, the tested form may be a part, one chain of several): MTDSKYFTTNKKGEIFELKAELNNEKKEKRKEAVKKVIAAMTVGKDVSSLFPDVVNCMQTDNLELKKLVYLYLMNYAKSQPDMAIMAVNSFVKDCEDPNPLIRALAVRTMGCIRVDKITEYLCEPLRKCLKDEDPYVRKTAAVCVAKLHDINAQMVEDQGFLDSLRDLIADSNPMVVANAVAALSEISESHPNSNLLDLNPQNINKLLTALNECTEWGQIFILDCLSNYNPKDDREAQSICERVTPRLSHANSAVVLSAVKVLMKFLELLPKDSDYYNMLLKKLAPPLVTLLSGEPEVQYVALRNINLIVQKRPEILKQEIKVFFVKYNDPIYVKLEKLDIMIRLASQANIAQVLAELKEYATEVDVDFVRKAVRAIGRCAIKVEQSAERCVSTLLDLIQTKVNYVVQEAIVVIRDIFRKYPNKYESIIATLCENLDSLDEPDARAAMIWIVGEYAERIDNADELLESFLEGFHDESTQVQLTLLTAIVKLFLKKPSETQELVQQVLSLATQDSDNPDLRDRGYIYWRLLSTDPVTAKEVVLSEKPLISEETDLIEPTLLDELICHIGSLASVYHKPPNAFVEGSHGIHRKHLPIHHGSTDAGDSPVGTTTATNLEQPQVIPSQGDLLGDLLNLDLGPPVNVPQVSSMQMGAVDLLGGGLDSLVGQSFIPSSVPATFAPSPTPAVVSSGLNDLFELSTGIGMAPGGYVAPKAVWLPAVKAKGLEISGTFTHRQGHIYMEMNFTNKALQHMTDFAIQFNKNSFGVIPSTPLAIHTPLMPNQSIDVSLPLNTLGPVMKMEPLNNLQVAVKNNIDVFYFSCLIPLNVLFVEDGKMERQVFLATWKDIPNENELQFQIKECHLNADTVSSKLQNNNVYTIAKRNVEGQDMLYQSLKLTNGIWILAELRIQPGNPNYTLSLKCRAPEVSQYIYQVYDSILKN
# [12] = yeast V-ATPase proton transport modulators, S. cerevisiae, pHLuorin, HTS validation (AID 504600; in the data active = response above about 15%;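 also: plate controls were DMSO for no effect and reference compound for full effect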); conditions: S. cerevisiae pHLuorin cytosolic pH, at 10 µM, stronger effect = higher value
# [13] = tested on: anti-desmoglein-3 scFv antibody binding to human DSG3; assay: inhibitors of anti-DSG3 scFv binding to DSG3, pilot screen, biochemical, validation compound set, bead-based, flow cytometry (AID 588368;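 active = binding below the plate cutoff, the plate median minus 3 SD, with a reading above zero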;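 also: signal is the median channel fluorescence of bead-bound GFP antibody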); conditions: Protein G beads, DSG3-Fc, scFv-GFP binding, at 10 µM, stronger effect = lower value
# [14] = inhibitors of fungal efflux pumps CDR1, CDR2, MDR1, pilot screen, validation compound set, multiplex, phenotypic (AID 588506;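 active = efflux inhibition above 0.42, the validation set average plus 4 SD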;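 also: Nile Red retained in cells so higher fluorescence means more efflux inhibition; 0 = negative control wells and 1 = enniatin B 25 µM full block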); conditions: S. cerevisiae pump-expressing triplex, Nile Red efflux flow cytometry; at 10 µM; stronger effect = higher value; the pumps come from Candida albicans
# [15] = target: ATP-binding cassette sub-family B member 6 (Homo sapiens) (UniProt Q9NP58); assay: ABCB6 transporter inhibitors, pilot screen, K562-ABCB6 cells, flow cytometry, validation set (AID 588550); conditions: K562-ABCB6 porphyrin accumulation, 1 h, at 10 µM, stronger effect = higher value;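 also: 0% = DMSO wells and 100% = benzethonium chloride 70 µM positive control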
# Sequence of ATP-binding cassette sub-family B member 6 (Homo sapiens) (Q9NP58 whole entry, looked up): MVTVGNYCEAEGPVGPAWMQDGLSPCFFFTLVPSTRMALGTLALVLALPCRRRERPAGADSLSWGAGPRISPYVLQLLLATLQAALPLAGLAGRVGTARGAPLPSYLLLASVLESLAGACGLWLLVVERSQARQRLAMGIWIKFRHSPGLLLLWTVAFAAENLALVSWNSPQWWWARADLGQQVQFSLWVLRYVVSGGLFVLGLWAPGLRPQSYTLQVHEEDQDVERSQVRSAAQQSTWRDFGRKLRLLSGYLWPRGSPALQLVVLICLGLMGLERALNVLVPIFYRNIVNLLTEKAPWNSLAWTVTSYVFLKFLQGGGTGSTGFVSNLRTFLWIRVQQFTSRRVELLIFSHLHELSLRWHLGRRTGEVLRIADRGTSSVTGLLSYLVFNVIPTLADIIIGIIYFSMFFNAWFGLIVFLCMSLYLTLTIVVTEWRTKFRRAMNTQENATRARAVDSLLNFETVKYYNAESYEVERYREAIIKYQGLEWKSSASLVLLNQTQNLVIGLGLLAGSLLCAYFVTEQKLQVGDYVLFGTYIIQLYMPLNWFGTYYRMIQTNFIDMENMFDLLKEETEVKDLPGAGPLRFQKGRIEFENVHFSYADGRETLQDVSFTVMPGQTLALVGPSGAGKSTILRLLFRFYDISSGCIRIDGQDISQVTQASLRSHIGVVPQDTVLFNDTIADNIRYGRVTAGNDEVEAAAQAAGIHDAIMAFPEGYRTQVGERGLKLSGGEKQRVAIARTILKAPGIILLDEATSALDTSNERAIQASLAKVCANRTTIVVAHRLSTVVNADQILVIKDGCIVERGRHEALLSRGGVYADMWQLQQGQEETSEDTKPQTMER
# [16] = promoters of myeloid differentiation in arrested cells, primary screen, cell-based, GFP/MAC1 double positive, flow cytometry, validation set (AID 588685;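 active = differentiation response of at least 50%, scaled between solvent and reference control, from cells with both markers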;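 also: compound exposure lasts four days before antibody staining and flow analysis; 0% = DMSO wells and 100% = 5 µM fulvestrant positive control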); conditions: ER-HoxA9 marrow cells, stronger effect = higher value, normalized: vehicle 0, fulvestrant 100
Compound,percent of DMSO control GFP [1],GFP response vs DMSO [2],percent response of DMSO control [3],GFP response vs DMSO [4],"GFP response, % of DMSO [5]",double positive events [6],vesicle binding response [6],inhibition [7],superoxide response (% of plate) [8],aptamer binding inhibition [9],response [10],inhibition [11],response [12],binding (% of control) [13],efflux inhibition (fraction of control) [14],inhibition [15],differentiation response [16]
COc1cc(CO)ccc1OCc1nnnn1-c1ccc(C)cc1,102% (inactive),105% (inactive),102% (inactive),95.9% (inactive),101% (inactive),58.4%,163% (inactive),2.93% (inactive),107% (inactive),-1% (inactive),6.38% (inactive),-5.08% (inactive),10.4% (inactive),97.3% (inactive),0.64 (active),-8% (inactive),-1.65% (inactive)
CN(C)C(=O)Oc1cccc([N+](C)(C)C)c1,95.7% (inactive) and 98.8% (inactive),104% (inactive) and 109% (inactive),100% (inactive) and 91% (inactive),115% (inactive) and 112% (inactive),110% (inactive) and 105% (inactive),55.5% and 63.8%,158% (inactive) and 4880% (inactive),-2.82% (inactive) and 3.67% (inactive),93.6% (inactive) and 108% (inactive),-3% (inactive) and 4% (inactive),-26.2% (inactive) and -0.74% (inactive),-12.1% (inactive) and 15% (inactive),0% (inactive) and -1.87% (inactive),106% (inactive) and 97.8% (inactive),0 (inactive) and -0.13 (inactive),2% (inactive) and 4% (inactive),-0.06% (inactive) and -15.2% (inactive)
COc1ccc(-c2cc(=O)oc3cc(OC(C)C(=O)O)ccc23)cc1 (stereo not drawn),107% (inactive),94.7% (inactive),93.8% (inactive),104% (inactive),107% (inactive),63.4%,124% (inactive),11.7% (inactive),115% (inactive),3% (inactive),-24.8% (inactive),6.04% (inactive),1.91% (inactive),108% (inactive),0 (inactive),3% (inactive),19.6% (inactive)
Cc1cccc(N2CCN(C(=S)c3ccccc3)CC2)c1,100% (inactive),108% (inactive),100% (inactive),88.7% (inactive),90.8% (inactive),63.1%,5220% (inactive),-4.6% (inactive),101% (inactive),0% (inactive),-1.25% (inactive),-6.82% (inactive),1.76% (inactive),95.3% (inactive),-0.14 (inactive),2% (inactive),-8.55% (inactive)
CCOC(=O)Cn1c(C)cc(=O)c2ccccc21,97.6% (inactive),114% (inactive),91% (inactive),117% (inactive),103% (inactive),59.9%,226% (inactive),10.5% (inactive),103% (inactive),0% (inactive),8.73% (inactive),56.3% (active),-4.51% (inactive),92.6% (inactive),0.3 (inactive),0% (inactive),114% (active)
O=C(/C=C/c1ccccc1)NC(=O)c1ccccc1O,106% (inactive),104% (inactive),104% (inactive),121% (inactive),94.2% (inactive),59.9%,128% (inactive),4.27% (inactive),111% (inactive),-4% (inactive),5.9% (inactive),15.2% (inactive),-7.97% (inactive),102% (inactive),0.07 (inactive),0% (inactive),-10.4% (inactive)
CC(=O)C1=C(O)C(=O)N(Cc2cccnc2)C1c1ccc(C(C)C)cc1 (stereo not drawn),97.5% (inactive),109% (inactive),100% (inactive),113% (inactive),104% (inactive),59.9%,152% (inactive),-6.23% (inactive),84.1% (inactive),-1% (inactive),-27.3% (inactive),5.98% (inactive),2.79% (inactive),102% (inactive),0.08 (inactive),1% (inactive),-5.97% (inactive)
Cc1nc(N)nc2c1CCCC2,89.1% (inactive),133% (inactive),99.2% (inactive),74.8% (inactive),94.9% (inactive),62.1%,179% (inactive),6.46% (inactive),102% (inactive),5% (inactive),-4.6% (inactive),-2.43% (inactive),-0.37% (inactive),109% (inactive),-0.31 (inactive),13% (inactive),-9.83% (inactive)
Nc1nc(Cl)nc2c1ncn2[C@@H]1O[C@H](CO)[C@@H](O)[C@H]1O,92.4% (inactive),128% (inactive),101% (inactive),80.3% (inactive),102% (inactive),57.5%,109% (inactive),2.58% (inactive),95.9% (inactive),6% (inactive),-6.94% (inactive),1.36% (inactive),10.6% (inactive),104% (inactive),0.3 (inactive),9% (inactive),1.64% (inactive)
